Compounds with a hit are over-represented: about 3.6% of the library has one in this group of screens.
DRV1 agonist – activates human resolvin D1 receptor GPR32 | O75388 | activation, % at 76.9 µM | AID 1346428 | hit rate 2.5% among 48,000 | CHO-K1 GPR32 beta-arrestin PathHunter luminescence, 90 min; zero percent set by DMSO-only wells;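 active means activation of at least 60% and not above a set upper limit, about 1 call in 100 departs from these limits; inconclusive means activation of 40% to 60%, or above that upper limit; inactive means activation under 40%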; further: 0% is about no effect
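PathHunter beta-arrestin recruitment in CHO-K1 cells stably expressing ProLink-tagged GPR32. Cells were exposed to compound for 90 min at 37 C, then chemiluminescence was read after 1 h detection at ambient temperature; DMSO served as basal control.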
B2AR arrestin ag – agonists recruiting beta-arrestin to human beta2-adrenergic receptor | 44,000 tested, under 10 active | Potency, µM (highest dose often 46.1 µM), hits mostly activators | HTLA Tango cells, beta-arrestin recruitment, luciferase luminescence, 18 h | P07550;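 further: potency means the concentration at half of the fitted maximal effect; 0% = DMSO and full agonism = EC100 isoproterenol or metaproterenol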
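Tango cell line, 1% FBS DMEM; cpd titration up to 46 microM; 18 hr, 37 degrees C, 5% CO2. Luciferin/ATP substrate mix added, 15 min RT, luminescence. %Activity, CRC fitting, curve-class categorization.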
PTAP-TSG101 blk – TSG101-PTAP interaction inhibition, HIV-1 budding; AID 1347069; Fluorescence polarization, FITC-PTAP peptide/Tsg101, 20 min; Q99816; Potency, µM (top dose mostly 115 µM), hits mostly inhibitors; 44,000 tested, under 10 active; further: potency means the concentration at half of the fitted maximal effect; 0% is about no effect
Target sequence (Q99816 whole entry, looked up): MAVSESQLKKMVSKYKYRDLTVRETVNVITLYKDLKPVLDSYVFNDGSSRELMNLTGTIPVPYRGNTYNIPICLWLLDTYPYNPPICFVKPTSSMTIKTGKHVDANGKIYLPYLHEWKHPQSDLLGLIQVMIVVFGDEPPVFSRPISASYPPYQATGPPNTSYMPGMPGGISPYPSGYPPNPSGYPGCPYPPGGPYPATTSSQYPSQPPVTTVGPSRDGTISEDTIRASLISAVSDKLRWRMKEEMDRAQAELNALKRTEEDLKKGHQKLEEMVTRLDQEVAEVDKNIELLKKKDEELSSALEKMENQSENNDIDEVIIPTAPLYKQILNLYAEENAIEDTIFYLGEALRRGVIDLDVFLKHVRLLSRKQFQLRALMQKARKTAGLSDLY
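Fluorescence polarization: Tsg101 binding domain (10 uM final) in 10 mM HEPES pH 7.5, 0.15 M NaCl, 0.01% Tween 20, 3 mM EDTA, 0.1 mM TCEP; compounds pinned; FITC-PTAP peptide 50 nM final; 20 min, r.t.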
GALK inh – GALK (human) enzyme inhibition. recombinant GALK, Kinase-Glo ATP luminescence, 1 h. 44,000 tested, under 10 active. P51570. Potency, µM (doses to about 57.5 µM), for the others: at the top dose activity, negative = inhibition, most hits filed as inhibitors;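 further: plate controls were full GALK reaction for no effect and reaction lacking GALK for full effect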
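Reactions with and without enzyme served as controls. GALK at 5 nM phosphorylates 100 uM galactose using 35 uM ATP (HEPES pH 8.0, Mg2+) for 1 h at RT, with luminescence read 10 min after adding Kinase-Glo Plus.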
NTMT1 inhibitor – blocks human N-terminal methyltransferase 1 activity; Q9BV86; NTMT1 MTase-Glo SAH luminescence, purified enzyme; Potency, µM (highest dose often 114 µM), for inactives: at the highest dose activity change, negative = inhibition, hits mostly inhibitors; hit rate 2.5% among 59,000; AID 1645870;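 further: potency means the concentration at half of the fitted maximal effect; plate controls were DMSO vehicle for no effect and no enzyme for full effect; nearly all actives have a fitted effect of over 65% in size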
Target sequence (Q9BV86 whole entry, looked up): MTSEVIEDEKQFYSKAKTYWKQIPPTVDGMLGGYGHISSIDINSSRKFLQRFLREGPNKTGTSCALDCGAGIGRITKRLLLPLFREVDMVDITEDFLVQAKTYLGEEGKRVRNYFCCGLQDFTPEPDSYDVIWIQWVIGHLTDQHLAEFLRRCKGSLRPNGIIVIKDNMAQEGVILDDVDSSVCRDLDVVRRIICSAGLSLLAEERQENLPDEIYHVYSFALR
GALC G270D up – raises human GALC G270D mutant activity in cells; hit rate 0.1% among 45,000; AID 1159614; Potency, µM (highest dose often 57.5 µM), most hits filed as activators; 145M-Twi-hGALC-G270D cells (Twitcher mouse brain line with human GALC G270D), HMU-beta-Gal fluorescence, 48 h; further: potency means the concentration at half of the fitted maximal effect; 0% is about no effect; nearly all actives have a fitted effect of over 65% in size
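Live 145M-Twi cells (Twitcher mouse brain-derived, GALC-null) stably expressing human GALC-G270D, with a wild-type GALC line, were compound-treated. Residual GALC activity was then read as fluorescence from 0.1 mM final HMU-β-gal at pH 5.2; higher signal means activation.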
* = called active by the depositor; i = inactive; ? = inconclusive; / = not tested or not shown; ! = not confirmed by another sample; [ ] = another dose, or the depositor's remark. Unless noted, the call rests on the fitted dose curve; in most records, active means well fitted curve in the direction sought with a large enough effect; inconclusive means small, poorly fitted or top-dose-only effect, or another doubt; inactive means no such curve, though single readings can be large; an effect the other way counts as inactive or inconclusive.

SMILES	DRV1 agonist	B2AR arrestin ag	PTAP-TSG101 blk	GALK inh	NTMT1 inhibitor	GALC G270D up
O=C(CN1C(=O)COc2ccc(S(=O)(=O)NC3CCCC3)cc21)Nc1ccc(Cl)cc1	104*	i	i	-1%	?	i
C=C1CCC[C@]2(C)C=C3OC(=O)C(C)=C3C[C@@H]12	/	/	/	/	3%	/
Cc1ccc(CNC(=O)c2sc3nc(-c4ccc(F)cc4)ccc3c2N)cc1	96*	i	i	1%	0%	i
O=C(Nc1cncc(-c2cccnc2)c1)c1cccs1	/	/	/	/	-2%	/
C=CC(=O)Nc1cccc(Nc2nc(Nc3ccccc3)ncc2C)c1	/	/	/	/	45µM*	/
COc1cccc(Cn2nc(SC)c(S(=O)(=O)c3ccccc3)c2N(C(C)=O)C(C)=O)c1	?	i	i	-4%	2%	i
Cc1cc(Br)ccc1NC(=O)C(Cc1ccccc1)NS(=O)(=O)c1ccc(Br)s1 (stereo not drawn)	65*	i	i	1%	1%	i
COc1ccc(-c2cn3nc(N4CCC(C(=O)Nc5cccc(OC)c5)CC4)sc3n2)cc1	76*	i	i	1%	-3%	i
S=P(c1ccccc1)(c1ccccc1)c1c[n+](C/C=C/c2ccccc2)c2ccccn12	/	/	/	/	-7%	/
Cc1ccc(Cn2c(=O)c3cccnc3n(CC(=O)Nc3cccc(C(F)(F)F)c3)c2=O)cc1	-8	i	i	-2%	8%	i
COc1cccc(C(=O)Nc2nc(-c3nnn(-c4ccccc4C(F)(F)F)c3C)ns2)c1	91*	i	i	-2%	14%	i
CCCN(CCC)CC(O)Cn1cc(/C=C/C(=O)c2ccc(OC)cc2)c2ccccc21 (stereo not drawn)	-5	i	i	1%	-5%	28µM*
Cc1ccc(CNc2c(C)c(C)nc3nncn23)cc1	?	i	i	1%	0%	i
COc1ccc(N2C[C@]34C=C[C@H](O3)C(C(=O)O)C4C2=O)cc1OC (stereo partly drawn)	/	/	/	/	13%	/
O=C1CCc2ccc(OCCCCN3CCN(c4cccc(Cl)c4Cl)CC3)cc2N1	90*	/	/	/	9%	i
CS[C@H]1SC[C@@H]2C(=O)N(C)[C@H](C(C)C)C(=O)OC[C@H](NC(=O)c3cnc4ccccc4n3)C(=O)N[C@H](C)C(=O)N(C)[C@H]1C(=O)N(C)[C@H](C(C)C)C(=O)OC[C@H](NC(=O)c1cnc3ccccc3n1)C(=O)N[C@H](C)C(=O)N2C	/	/	/	/	-2%	/
COc1ccc(-c2cn3nc(N4CCC(C(=O)Nc5ccc(Cl)cc5C)CC4)sc3n2)cc1	2	i	i	4%	3%	i
COc1ccc2c(NC(=O)Nc3cccc(C(F)(F)F)n3)ccnc2c1	/	/	/	/	-4%[57.5 µM]	/
COC(=O)N1CC2(CC2)C[C@H](C(=O)NO)[C@H]1C(=O)N1CCN(c2ccccc2)CC1	/	/	/	/	3%[57.5 µM]	/
CCc1ccccc1-n1c(N)c(C(=O)OC)c2nc3ccccc3nc21	0	i	i	-1%	-4%	25µM*
CCOc1ccccc1NC(=O)c1c(NC(=O)COc2ccccc2)sc2c1CCCC2	105*	i	i	3%	-1%	i
C/C(=C\CCC(C)C1=CCC2(C)OC3=C(CC12)C(=O)C(O)CC3)CO (stereo not drawn)	/	/	/	/	3%[57.5 µM]	/
CCO[C@@H]1OC(=O)C[C@@H]1NC(=O)[C@@H]1CCCN2C(=O)CC[C@H](NC(=O)c3nccc4ccccc34)C(=O)N12	/	/	/	/	11%	/
Cc1ccc(S(=O)(=O)c2nnn3c2nc(NCc2ccc(F)cc2)c2sccc23)cc1	-15	i	i	-4%	89µM*	i
CCCCCCCCCCCCCCCCC(C(=O)O)C(O)(CC(=O)O)C(=O)O (stereo not drawn)	12	/	/	/	3.5µM*	i
SMILES	DRV1 agonist	B2AR arrestin ag	PTAP-TSG101 blk	GALK inh	NTMT1 inhibitor	GALC G270D up
COc1ccc(Nc2ncnc3sc4c(c23)CCCC4)cc1	94*	i	i	1%	22µM*	i
Cc1nc2scc(C)n2c(=O)c1S(=O)(=O)Nc1ccc(N2CCN(S(C)(=O)=O)CC2)cc1	80*	i	i	0%	/	/
COc1ccc(/C=C/C(=O)Nc2nc(-c3cccs3)ns2)cc1OC	29	i	i	-8%	19%	i
Cc1ccc(S(=O)(=O)Nc2cnccc2C(=O)Nc2ccccc2)cc1	/	/	/	/	7%	/
CCOc1ccc(NC(=O)CSc2cn(CCNC(=O)c3ccccc3F)c3ccccc23)cc1	14	i	i	9%	-14%	i
COc1ccc(N2CCN(CCCNC(=O)c3c(C)nn(-c4ccc(F)cc4)c3-n3cccc3)CC2)cc1	63*	i	i	1%	1%	i
COc1ccc(C(=O)c2sc3nc(-c4ccc(F)cc4)ccc3c2N)cc1	98*	i	i	-1%	8%	i
FC(F)(F)c1cccc(-n2cc(-c3ccccc3)c3c(N4CCCCC4)ncnc32)c1	-10	i	i	2%	10%	i
COc1cc(OC)c(C2Nc3ccccc3-c3nnc(SCc4ccccc4)nc3O2)cc1OC (stereo not drawn)	64*	i	i	?	3%	i
C[Se]CCC(N)C(=O)O (stereo not drawn)	/	/	/	/	16µM*!	/
Cc1ccccc1N1CC(c2nc3ccccc3n2Cc2ccc(Br)cc2)CC1=O (stereo not drawn)	92*	i	i	3%	-1%	i
COc1cccc(CNCCSc2nnnn2C)c1OCc1ccc(F)cc1	81*	i	i	?	-2%	i
CC(C)[C@H]1CCC(CO)=C[C@@H]1/C=C(\CO)C(=O)O	/	/	/	/	-12%[57.5 µM]	/
Nc1nc(O)c(C2=C3C(=Nc4ccccc43)C(=O)NCC2)[nH]1	/	/	/	/	24%[57.5 µM]	/
CC(=O)O[C@H]1[C@H](O[C@H]2CC[C@]34C[C@]35CC[C@]3(C)[C@@H]([C@@]6(C)CC[C@@H](C(C)(C)O)O6)[C@@H](O)C[C@@]3(C)[C@@H]5C[C@H](O[C@@H]3O[C@H](CO)[C@@H](O)[C@H](O)[C@H]3O)[C@H]4C2(C)C)OC[C@@H](OC(C)=O)[C@@H]1O	/	/	/	/	-6%[57.5 µM]	/
CC(=O)N1CCN(C(=O)COC(=O)c2ccc([S+](C)(=O)[O-])c([N+](=O)[O-])c2)CC1	/	/	/	/	13%[57.5 µM]	/
CCOCOC[C@H](C[C@H](C)C(=O)NO)NC(=O)c1ccc(Oc2ccccc2)cc1	/	/	/	/	4%	/
c1cncc(CNc2ncnc3ccc(-c4ccco4)cc23)c1	/	/	/	/	-2%	/
O=C(Nc1cccnn1)N1CCN(c2nccc(-c3ccc(F)c(F)c3)n2)CC1	/	/	/	/	2%	/
CC(C)c1ccccc1NC(=O)CSc1nnc(COc2ccccc2Cl)o1	87*	i	i	1%	14%	i
C[C@@H]1O[C@@H](O[C@H]2[C@H](O)[C@@H](O)[C@H](OC3CCC4(C)C5CCC(C)(C(CO)OC6OC(CO)C(O)C(O)C6O)CC5=CCC4C3(C)C)O[C@@H]2CO)[C@H](O)[C@H](O)[C@H]1O (stereo partly drawn)	/	/	/	/	-10%[12.6 µM]	/
Cc1cc(NS(=O)(=O)c2ccc(NC(=O)C(C)(C)c3ccc(Cl)c(Cl)c3)cc2)no1	/	/	/	/	5%	/
CC(C)CC(=O)OCc1cc(=O)n2nc(C3CCCCC3)sc2n1	71*	i	i	-1%	5%	i
CCCn1cnc2c(NCc3ccc(C)s3)nc(N[C@H](CC)CO)nc21	/	/	/	/	12%	/
CC(C)c1ccccc1NC(=O)CSc1nnc(COc2ccccc2)o1	12	i	i	4%	-7%	i

Compound activity (PubChem)
